Data on six molecules can be found in PubChem BioAssay (NCATS).

Assay [1] in a line: UWB1.289 Cancer Cell Toxicity qHTS against the NCATS CANVASS Library (AID 1347347). Note: nearly all actives have a fitted effect of over 60% in size. Note: potency is the fitted concentration of half-maximal effect. Summed up: (§1)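 Per well, 1000 cells; exposure 72 h with compound at 11 final concentrations; readout CellTiter-Glo luminescence.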
Assay [2] in a line: SW1088 Cancer Cell Toxicity qHTS against the NCATS CANVASS Library (AID 1347350). Note: nearly all actives have a fitted effect of over 75% in size. Note: potency is the fitted concentration of half-maximal effect. Summed up:
as §1

Assay [3] can be described thus: A2780 Cisplatin Sensitive Ovarian Cancer Cell Toxicity qHTS against the NCATS CANVASS Library (AID 1347353). Note: nearly all actives have a fitted effect of over 60% in size. Note: potency is the fitted concentration of half-maximal effect. The method, boiled down:
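Cells are plated at 750 per well and rest for 4 hours. Compounds are added across eleven concentrations, and incubated 72 hours before ATP is quantified by luminescence.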

Assay [4] in a line: UWB1.289-WTBRCA1 Cancer Cell Toxicity qHTS against the NCATS CANVASS Library (AID 1347354). Note: potency is the fitted concentration of half-maximal effect. Summed up:
(§2)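 First, 1000 cells go into each well and rest for 4 hours. Next, an 11-point dilution range is pinned in. Plates then incubate 72 hours before CellTiter-Glo addition and luminescence reading.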

The test system of assay [5] is NAD(P)H diaphorase (Clostridium kluyveri). The assay can be described thus: Diaphorse counterscreen qHTS: Assay Interference Panel against the NCATS CANVASS Library (AID 1347362). The method, boiled down: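 Counterscreen for coupling-enzyme interference: resorufin fluorescence from resazurin/NADH turnover, read after 5 min at room temperature. Compounds were tested over an 11-point series after 15 min dark preincubation with diaphorase in PBS-Tween.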

A short description of assay [6]: SDT Cancer Cell Toxicity qHTS against the NCATS CANVASS Library (AID 1347365). Note: nearly all actives have a fitted effect of over 60% in size. Note: potency is the fitted concentration of half-maximal effect. The method, boiled down: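 Cytotoxicity is measured from cellular ATP: compounds in an 11-point concentration series are pinned onto SDT cells, incubated 72 hr at 37C, then CellTiterGlo is added and luminescence read.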
Assay [7] can be described thus: qHTS for Hypoxia signaling pathway (HIF-1) agonists against the NCATS CANVASS Library (AID 1347375). Note: potency is the fitted concentration of half-maximal effect. The method, boiled down: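 Cells plated and rested 5 h, compounds pinned in DMSO across 11 concentrations, incubated 17 h at 37C, loaded with CCF4-AM for 2 h, fluorescence read at 460 and 530 nm, then CellTiter-Glo luminescence measured for viability and normalization.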

The nature of assay [8]: DH5-alpha competent E. coli microbial cell viability qHTS against the NCATS CANVASS Library (AID 1347377). The settings on record: outcome: dose series up to 46.1 µM unless noted. Summed up: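 Bacteria were dispensed at 0.2 OD, then compounds were pin-transferred. Plates were incubated overnight at 37C, after which BacTiter-Glo was added and luminescence measured 20 min later.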

Assay [9] can be described thus: Secretion counterscreen for inhibitors of the SERCaMP assay screened against the NCATS CANVASS Library (AID 1347390).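 Note: light from luciferase secreted into medium read as a measure of general secretion; series mostly up to about 77 µM.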 The method, boiled down: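 Counterscreen identifying compounds that disrupt secretion, using SH-SY5Y cells with a constitutively secreted Gaussia luciferase reporter. A 20 h compound exposure (top 77 uM) precedes luminescent detection with coelenterazine.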

Assay [10] can be described thus: Viability qHTS for inhibitors of the SERCaMP assay screened against the NCATS CANVASS Library (AID 1347400). Note: series mostly up to about 92 µM; nearly all actives have a fitted effect of over 70% in size. The method, boiled down:
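Seed SH-SY5Y-GLuc SERCaMP MJH297 cells at 1000 per well, incubate 4 h, add compounds across an 11-point range, incubate 48 h at 37C, then add CellTiter-Glo and read luminescence.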

The nature of assay [11]: Redox Reaction Profiling qHTS: Assay Interference Panel against the NCATS CANVASS Library (AID 1347401). Note: potency is the fitted concentration of half-maximal effect. The method, boiled down:
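Redox-cycling liability assessed as DTT-driven conversion of resazurin (5 uM, with 200 uM DTT, HEPES pH 7.3) to fluorescent resorufin. Fluorescence at 525/598 nm measured initially and after 15 min dark incubation.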

Assay [12] in a line: HEK-293 Cancer Cell Toxicity qHTS against the NCATS CANVASS Library (AID 1347355). Note: series mostly up to about 46 µM; nearly all actives have a fitted effect of over 65% in size. Summed up:
as §2

Assay [13] in a line: KB-8-5-11 Cancer Cell Toxicity qHTS against the NCATS CANVASS Library (AID 1347364). Note: nearly all actives have a fitted effect of over 75% in size. Summed up: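 Terse: KB-8-5-11, 500 cells/well, 72 hr, 37C/5% CO2, 11-pt titration, CellTiter-Glo readout; confirmatory runs ± 1uM tariquidar in medium.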
The nature of assay [14]: KB-3-1 Cancer Cell Toxicity qHTS against the NCATS CANVASS Library (AID 1347366). Note: nearly all actives have a fitted effect of over 75% in size. Summed up:
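Seed KB-3-1 cells at 500/well in DMEM with 10% FBS, add compounds, incubate 72 hr at 37C and 5% CO2, then add CellTiter-Glo and read luminescence after 10 minutes.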

A short description of assay [15]: qHTS for Hypoxia signaling pathway (HIF-1) antagonists against the NCATS CANVASS Library (AID 1347374). Note: nearly all actives have a fitted effect of over 60% in size. Note: potency is the fitted concentration of half-maximal effect. The method, boiled down:
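Antagonism scored as loss of CoCl2-driven (60 uM stock added) HRE beta-lactamase signal, read by CCF4 FRET at 460/530 nm. Compounds were tested in an 11-point series on ME-180 reporter cells for 17 hrs at 37C, with parallel CellTiter-Glo cytotoxicity.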

Assay [16] can be described thus: qHTS for H2AX Agonists against the NCATS CANVASS Library (AID 1347378).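 Note: phospho-H2AX S139 level in CHO-K1 lysates by TR-FRET emission ratio.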 Summed up:
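Following overnight seeding, CHO-K1 cells are incubated with a concentration series of compound for 3 hr at 37C (final DMSO 0.76%). Cells are then lysed, detection antibodies added, and emission ratio 665/620 nm recorded after 24 hr at room temperature.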

Assay [17] is described as follows: qHTS for Activators of p53 Stress Response Pathway screened against the NCATS CANVASS Library (AID 1347388). The method, boiled down:
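Beta-lactamase reporter driven by p53 response elements in HCT-116 cells, read as the 460 nm/530 nm emission ratio after CCF4 loading, following 16 h of exposure to an 11-point series. Cell viability was measured in the same wells by CellTiter-Glo luminescence.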

Assay [18] is described as follows: qHTS for activators of dead-cell proteases activity screened against the NCATS CANVASS Library (AID 1347392).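 Note: luminescence from protease leaking out of membrane-damaged cells cleaving impermeant substrate; rising signal means more cytotoxicity.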 Summed up: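 Luminescent dead-cell protease readout (AAF-aminoluciferin, 15 min, room temperature) after 5 h compound treatment of HepG2 cells (2000/well, pre-attached 18 h). Eleven concentrations.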
Assay [19] is described as follows: qHTS for inhibitors of Wild type Zika virus screened against the NCATS CANVASS Library (AID 1347396).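 Note: ATP luminescence of surviving cells so rescue from viral cell killing; series mostly up to about 46 µM.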 Summed up: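 Using ATP-based luminescence (CellTiter Glo), this screen scores rescue of Vero 766 cells from wild-type Zika killing at 72 h post-infection. Compounds are tested in a concentration series.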
A short description of assay [20]: qHTS for inhibitors of ER calcium dysfunction: SERCaMP assay screened against the NCATS CANVASS Library (AID 1347393). Note: nearly all actives have a fitted effect of over 40% in size. Note: potency is the fitted concentration of half-maximal effect. The method, boiled down:
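Thapsigargin-induced ER calcium depletion drives GLuc-SERCaMP secretion from SH-SY5Y cells; compounds given 16 h beforehand were scored by lowered coelenterazine luminescence after 4 h challenge.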

Structures are written as SMILES. Inconclusive results are not listed. Unmarked numbers belong to inactive results. Calls of active or inactive are those of the source. Calls come from the whole dose curve; as a rule, active = well fitted curve in the direction sought with a large enough effect; inconclusive = small, poorly fitted or top-dose-only effect, or another doubt; inactive = no such curve, though single readings can be large; an effect the other way counts as inactive or inconclusive.

On to `CC(C)=CCC/C(C)=C/Cc1c(O)c(CC=C(C)C)c(O)c2c(=O)c3cc(O)ccc3oc12`, for which the Potency in assay [1] is 8.38 µM (active); in [2], 9.43 µM (active); in assay [3] it was 14.8 µM (active); in assay [4] it was 14.9 µM (active); in [6], 20.9 µM (active); in assay [7], 13.3 µM (active). For the same molecule, the Potency entry in assay [5], in assay [9], in assay [10] and in assay [11] was “inactive” each time. In addition, in assay [8], the molecule was classed as inactive.
Take `COc1cc(O)c2c3c(c(O)cc(C)c13)C(=O)OC2`: the Potency entry in assay [1], in assay [2], in [3], in assay [4], in [12] and in assay [13] was “inactive” in each case. The Potency entry in [6], in [14], in assay [15], in assay [7], in assay [16] and in assay [17] was “inactive” each time. Moreover, the Potency entry in assay [9], in [18], in assay [19] and in assay [10] was “inactive” each time. Also, the molecule was called inactive in assay [8]. The Potency in [11] is 21.5 µM (active).
For the molecule `COc1c(O)cc2oc(-c3ccccc3)cc(=O)c2c1O`, the Potency entry in [2], in [4], in [12], in assay [5], in assay [6] and in assay [7] was “inactive” throughout. Further, the Potency result in assay [16], in assay [17], in assay [9], in assay [18], in assay [10] and in assay [11] was “inactive” throughout. Moreover, the Potency in assay [3] is 20.9 µM (active); in [15], 9.41 µM (active); in [20] it was 34.3 µM (active). Also, the call in assay [8] was inactive.
Take `CCCCCCCCCCCCCCCC(=O)OC/C=C(\C)CCCC(C)CC(C)C(C)C` (stereo not drawn): the Potency entry in assay [1], in assay [2], in assay [3], in assay [4], in assay [12] and in assay [5] was “inactive” throughout. Besides, the Potency result in assay [13], in assay [6], in [14], in [15], in assay [7] and in assay [16] was “inactive” each time. Besides, the Potency result in assay [17], in assay [9], in assay [18], in assay [20], in assay [19] and in assay [10] was “inactive” in each case. Besides, the Potency entry in assay [11] is “inactive”. Moreover, the call in [8] was inactive.
As for `C=C(C)CC[C@H](Cc1c(O)cc(O)c2c1O[C@H](c1ccc(O)cc1O)CC2=O)C(=C)C`, the Potency in [2] is 21.1 µM (active); in assay [20], 30.5 µM (active). For the same molecule, the Potency entry in [4], in assay [12], in assay [5], in [13], in assay [6] and in [14] was “inactive” each time. The Potency result in assay [7], in [16], in [17], in assay [18], in [19] and in [10] was “inactive” in each case. The Potency entry in assay [11] is “inactive”.
Take `C=C(NC(=O)c1csc(-c2nc3c(cc2O)-c2nc(cs2)C(=O)NC(C(C)O)C(=O)N/C(=C(\C)O)c2nc(cs2)C(=O)NC2c4nc(cs4)C(=O)NC(COC(=O)c4c5c6c(cccc6n4O)COC(=O)[C@@H](OC4C[C@](C)(O)[C@H](N(C)C)[C@H](C)O4)C2OC5)c2nc-3cs2)n1)C(N)=O` (stereo partly drawn): the Potency result in [1], in [2], in assay [3], in assay [4], in [5] and in assay [13] was “inactive” throughout. In addition, the Potency result in assay [14], in [15], in assay [16], in [18], in [19] and in [10] was “inactive” throughout. Besides, in assay [8], the molecule was classed as inactive.
